In PubChem BioAssay AID1851 (National Center for Advancing Translational Sciences (NCATS), 2009):
Screen size: about 16,000 compounds; about 4,000 (25%) were called active. Not shown: some 26% with an inconclusive outcome. Calls come from the whole dose curve; as a rule, active = well fitted curve in the direction sought with a large enough effect; inconclusive = small, poorly fitted or top-dose-only effect, or effect the other way; inactive = no such curve, though single readings can be large or run the other way. Not all results are given here.

target: Cytochrome P450 2C9 (Homo sapiens) (UniProt P11712); assay: Cytochrome panel assay with activity outcomes; conditions: recombinant CYP, pro-luciferin dealkylation, luminescence, p450-cyp2c9; series mostly up to 57.1 µM
Sequence (P11712 whole entry, looked up): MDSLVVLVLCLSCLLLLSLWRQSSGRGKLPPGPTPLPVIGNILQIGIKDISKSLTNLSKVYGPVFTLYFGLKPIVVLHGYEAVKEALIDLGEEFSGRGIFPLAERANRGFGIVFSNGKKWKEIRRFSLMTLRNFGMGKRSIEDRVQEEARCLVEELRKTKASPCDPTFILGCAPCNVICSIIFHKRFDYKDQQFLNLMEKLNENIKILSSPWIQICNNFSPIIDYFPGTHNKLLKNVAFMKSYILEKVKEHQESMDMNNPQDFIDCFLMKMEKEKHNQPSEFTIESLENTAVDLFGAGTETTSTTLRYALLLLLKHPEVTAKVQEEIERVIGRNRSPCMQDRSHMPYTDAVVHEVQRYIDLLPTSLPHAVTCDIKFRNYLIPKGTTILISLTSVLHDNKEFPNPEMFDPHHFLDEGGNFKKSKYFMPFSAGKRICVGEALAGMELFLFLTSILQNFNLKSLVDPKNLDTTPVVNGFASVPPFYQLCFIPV
% is set by controls: 0 for no effect and ±100 for the full control effect.

SMILES | activity, negative = inhibition | AC50
Clc1ccc(Sc2cc(N3CCOCC3)nc(-c3ccccc3)n2)cc1 |  | 10 µM (active)
CCN(CC)C[C@@H](O)c1ccc2ccc3ccccc3c2c1 | -3.91% [at 11.4 µM] (inactive) | 
O=C(NNC(=O)c1ccncc1)c1ccncc1 | 0.511% [at 11.4 µM] (inactive) | 
COc1ccc(C(=O)N2CCC3(CCN(C)CC3)CC2)cc1 |  | inactive
CC(C)(C)C1CCC(OCC(O)CN2CCN(c3ccccc3)CC2)CC1 (centres undefined) |  | inactive
Nc1nc(N)nc(CCCc2nc(N)nc(N)n2)n1 | 9.16% [at 11.4 µM] (inactive) | 
COc1ccc2[nH]cc(CCNc3ncnc4ccc(-c5cccnc5)cc34)c2c1 |  | 1 µM (active)
c1nc(NC2CCNCC2)c2cc(-c3ccc4c(c3)OCO4)ccc2n1 | 28.6% [at 2.29 µM] (inactive) | 
O=C1CC[C@H](N2C(=O)c3ccccc3C2=O)C(=O)N1 |  | inactive
c1cc(CNCCN2CCNCC2)ccn1 | -4.43% [at 11.4 µM] (inactive) | 
CN(C)c1nc(-c2ccoc2)nc2ccccc12 | 21.3% [at 2.29 µM] (inactive) | 
Cc1cc(Cc2cc(C)cc(C(C)(C)C)c2O)c(O)c(Cc2cc(C)cc(C(C)(C)C)c2O)c1 |  | 3.16 µM (active)
Cc1ccc(S(=O)(=O)NC(=O)CSc2nc3ccccc3s2)cc1 |  | 2.51 µM (active)
COc1ccc(-c2cc(C(=O)Nc3nc4c(C)cccc4s3)c3ccccc3n2)cc1OC |  | 2.51 µM (active)
O=C(O)c1cc(-c2ccncc2)nc2ccccc12 | -29.2% [at 11.4 µM] (inactive) | 
COc1ccc2ccccc2c1/C=C\C(=O)c1ccccc1 |  | 1.26 µM (active)
COCCn1c(=O)c(-c2cc(F)cc(F)c2)nc2cnc(N3CCNCC3)nc21 |  | 1.26 µM (active)
O=C(CSc1nnnn1-c1ccccc1)NCc1cccs1 |  | inactive
COCCNc1ncnc2ccc(-c3ccc(N(C)C)cc3)cc12 | -3.32% [at 2.29 µM] (inactive) | 
O=C(O)c1ccccc1C(=O)NNc1ccc(Cl)cc1 |  | inactive

SMILES | activity, negative = inhibition | AC50
CSc1nnnc2ccccc12 | 14.9% [at 11.4 µM] (inactive) | 
O=C(O)[C@@H]1CCCN1Cc1ccc2c(c1)OCO2 | -5.38% [at 11.4 µM] (inactive) | 
COc1ccc(C(=O)NN)cc1COc1ccc(Br)cc1 |  | 8.91 µM (active)
CCN1C(=O)CC(N2CCN(CC(=O)NC(C)C)CC2)C1=O (centres undefined) |  | inactive
CN(C(=O)C(Cl)Cl)c1ccc(OC(=O)c2ccco2)cc1 | 7.39% [at 25.6 µM] (inactive) | 
Cc1noc(C)c1-c1nc(Nc2ccncc2)c2ccccc2n1 | -10.8% [at 2.29 µM] (inactive) | 
C[C@@H](c1ccccc1)N1C(=O)[C@H]2[C@H]3[C@H](O)[C@H](O)C/C(=N/OC[C@@H](O)COCc4ccco4)[C@@H]3CC[C@@H]2C1=O | 2.8% [at 11.4 µM] (inactive) | 
Cc1cnc(CNc2cc(-c3ccccc3C)ncn2)cn1 | -11.2% [at 2.29 µM] (inactive) | 
O=c1nc2ccccc2c2n1C[C@H](CN1CCN(c3ccccc3)CC1)N2 |  | inactive
CN(C)Cc1ccccc1-c1nc(NCc2cccs2)c2ccccc2n1 | 5.46% [at 2.29 µM] (inactive) | 
CCN=C(N)CSS(=O)(=O)O | -1.49% [at 11.4 µM] (inactive) | 
Cc1cccc(NC(=O)CSc2nc(COc3ccccc3)nc3ccccc23)c1C |  | 0.631 µM (active)
CN1CC[C@@]2(CCCN(C(=O)c3cccn3C)C2)C1 |  | inactive
Cc1cc(Cl)ccc1NC(=O)CN1CCC(C(O)(c2ccccc2)c2ccccc2)CC1 |  | 7.08 µM (active)
COc1ccc(C2CC(=O)CC(=O)C2n2cncn2)cc1 (centres undefined) |  | inactive
Cn1cccc1C(=O)N1CCC2(CC1)CCN(c1ncccn1)CC2 |  | inactive
COc1cccc(C(=O)Nc2nc3c(s2)CN(C)CC3)c1 |  | inactive
O=C(c1ccncc1)N1CCC2(CC1)CCN(c1ccccn1)CC2 |  | 10 µM (active)
Fc1cccc(/C=N\N=C/c2cccc(F)c2)c1 |  | inactive
COc1cc(N=C(N)N=C(N)N)c2ncccc2c1 | 8.03% [at 11.4 µM] (inactive) | 

SMILES | activity, negative = inhibition | AC50
CCNc1ncc2nc(CCc3ccccc3)c(=O)n(CCC#N)c2n1 |  | 6.31 µM (active)
CC(C)OCCCN1CN(S(=O)(=O)c2cccc(Cl)c2)c2nc3ccccc3nc21 |  | 2.82 µM (active)
CC1(C)CC(=O)C(C(c2cccc(O)c2O)C2C(=O)CC(C)(C)CC2=O)C(=O)C1 | 3.72% [at 11.4 µM] (inactive) | 
CCCCOC(=O)C1=C(C)Nc2ncnn2C1c1cc(OC)ccc1OC (centres undefined) |  | 7.94 µM (active)
Fc1cc2nc(-c3ccncc3)[nH]c2cc1F |  | 7.94 µM (active)
COc1cc2c(CCNC(C)=O)c[nH]c2cc1O |  | inactive
COc1ccc(-n2c(=O)c(-c3cccs3)nc3cnc(Nc4cccc(OC)c4)nc32)cc1 |  | inactive
Cc1ccccc1S(=O)(=O)O[C@@H]1NS(=O)(=O)c2ccccc21 | 20.8% [at 11.4 µM] (inactive) | 
COc1ccc([C@H]2Sc3ccccc3N(CCN(C)C)C(=O)[C@H]2OC(C)=O)cc1 |  | inactive
CCCCN1C(=O)NC(NC(=O)c2ccco2)(C(F)(F)F)C1=O (centres undefined) |  | 12.6 µM (active)
CC(=O)N1CCC2(CC1)CN(Cc1ccccc1)C2 |  | inactive
COC(=O)C1=C(C)NC(=O)NC1c1ccsc1 (centres undefined) |  | inactive
COC(=O)c1ccccc1NC(=O)CSc1nnc(C(CO)NC(=O)c2ccccc2Cl)n1C (centres undefined) |  | inactive
C[C@@H]1NC(=O)C/C=C\[C@@H](C)[C@@H]2C=C[C@H](O)[C@@H](COC(=O)[C@H](C)NC(=O)C/C=C\[C@@H](C)[C@@H]3C=C[C@H](O)[C@@H](COC1=O)O3)O2 | 5.32% [at 11.4 µM] (inactive) | 
Cn1c(/C=N/NC(=O)c2ccccc2Br)nc2ccccc21 |  | 2 µM (active)
Cn1c(=O)n(-c2cccc(Cl)c2)c(=O)c2c3c(sc21)COC(C)(C)C3 |  | 15.8 µM (active)
CN(C)CC[C@H](c1ccc(Br)cc1)c1ccccn1 |  | inactive
Cc1cc(C)c(C(N)=O)c(SCC(=O)c2ccc(Cl)cc2)n1 |  | 12.6 µM (active)
O=C1NC(=O)[C@@](Cc2ccccc2)(c2cccnc2)N1 | -6.71% [at 11.4 µM] (inactive) | 
